Assay results: PubChem BioAssay (EPA / NIEHS)
The source made the active and inactive calls. The calls were made as follows: active = hit-call score of the fitted dose curve at least 0.9, where 1 is the maximum; inactive = score below 0.9.

How the values were obtained:
Conditions in all cases: mRNA level, 48 h; actives raise or lower the signal
[1] = read-out: CFLAR gene, CFLAR (gene 8837); experiment: LTEA_HepaRG_CFLAR: Life Technologies and Expression Analysis (LTEA) Assay for CFLAR gene using HepaRG (AID 2283455)
Summary of the method: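 HepaRG, 48 h exposure, 8-pt conc-response (100 uM top, half-log), 0.5% DMSO vehicle, duplicates. CFLAR expression by qRT-PCR; ACTB/GAPDH/POLR2A normalization; gain or loss fit vs DMSO baseline.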

[2] = read-out: Forkhead box O1 (FOXO1), FOXO1 (gene 2308); experiment: LTEA_HepaRG_FOXO1: Life Technologies and Expression Analysis (LTEA) Assay for Forkhead box O1 (FOXO1) using HepaRG (AID 2283456)
Summary of the method: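 Readout is FOXO1 transcript level by multiplexed qRT-PCR against three housekeeping genes, curve-fitted in both directions relative to 0.5% DMSO vehicle. Human HepaRG cultures received chemicals for 48 h, up to 100 uM in half-log steps.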

[3] = read-out: growth arrest and DNA damage 45 (GADD45A), GADD45A (gene 1647); experiment: LTEA_HepaRG_GADD45A: Life Technologies and Expression Analysis (LTEA) Assay for growth arrest and DNA damage 45 (GADD45A) using HepaRG (AID 2283458)
Summary of the method: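 Differentiated HepaRG cells were exposed in duplicate for 48 h in serum-free induction medium to 8-point half-log concentrations up to 100 uM in 0.5% DMSO. GADD45A mRNA was measured by TaqMan qRT-PCR, normalized to ACTB, GAPDH and POLR2A, with bidirectional fitting versus DMSO.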

[4] = read-out: ABC Transporter (ABCB1), ABCB1 (gene 5243); experiment: LTEA_HepaRG_ABCB1: Life Technologies and Expression Analysis (LTEA) Assay for ABC Transporter (ABCB1) using HepaRG (AID 2283460)
Summary of the method: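 Expression of ABCB1 was quantified by qRT-PCR against three housekeeping genes after human HepaRG cultures received test chemicals for 48 hours. Concentrations spanned eight half-log steps topping at 100 uM in 0.5% DMSO; gain or loss of signal was fitted relative to vehicle.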

[5] = read-out: growth arrest and DNA damage 45 (GADD45B), GADD45B (gene 4616); experiment: LTEA_HepaRG_GADD45B: Life Technologies and Expression Analysis (LTEA) Assay for growth arrest and DNA damage 45 (GADD45B) using HepaRG (AID 2283461)
Summary of the method: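 Differentiated HepaRG cells, plated 48 h then switched to serum-free induction medium, were exposed 48 h in duplicate to eight half-log concentrations from 100 uM in 0.5% DMSO; mRNA quantified by qRT-PCR, normalized to ACTB/GAPDH/POLR2A, bidirectional fit versus DMSO.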

[6] = read-out: ABC Transporter (ABCC3), ABCC3 (gene 8714); experiment: LTEA_HepaRG_ABCC3: Life Technologies and Expression Analysis (LTEA) Assay for ABC Transporter (ABCC3) using HepaRG (AID 2283462)
Summary of the method: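 HepaRG cells in serum-free induction medium were exposed for 48 h in duplicate to 8-point half-log concentrations topping at 100 uM in 0.5% DMSO. ABCC3 mRNA was measured by qRT-PCR normalized to ACTB, GAPDH and POLR2A, with bidirectional fitting versus DMSO.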

[7] = read-out: ABC Transporter (ABCB11), ABCB11 (gene 8647); experiment: LTEA_HepaRG_ABCB11: Life Technologies and Expression Analysis (LTEA) Assay for ABC Transporter (ABCB11) using HepaRG (AID 2283463)
Summary of the method: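 ABCB11 transcript levels are read by Fluidigm TaqMan qRT-PCR after 48 h chemical treatment of human HepaRG cells. Concentrations span 100 uM downward in half-log steps with 0.5% DMSO; gain or loss is fitted against DMSO controls.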

[8] = read-out: ABC Transporter (ABCC2), ABCC2 (gene 1244); experiment: LTEA_HepaRG_ABCC2: Life Technologies and Expression Analysis (LTEA) Assay for ABC Transporter (ABCC2) using HepaRG (AID 2283464)
Summary of the method: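 HepaRG cells were plated 48 h, switched to serum-free induction medium, then exposed in duplicate for 48 h to 8 concentrations (top 100 uM, half-log steps, 0.5% DMSO). ABCC2 mRNA was measured by qRT-PCR normalized to ACTB/GAPDH/POLR2A; bidirectional fitting versus DMSO.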

[9] = read-out: Broad substrate specificity ATP-binding cassette transporter ABCG2 (Homo sapiens) (UniProt Q9UNQ0); experiment: LTEA_HepaRG_ABCG2: Life Technologies and Expression Analysis (LTEA) Assay for ABC Transporter (ABCG2) using HepaRG (AID 2283465)
Summary of the method: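 Read-out is ABCG2 mRNA induction or loss quantified by qRT-PCR after 48 h chemical treatment of human HepaRG cells, normalized to three housekeeping genes. Concentrations reached 100 uM top in half-log steps; fitting was bidirectional against 0.5% DMSO.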

[10] = read-out: ATP-citrate lyase (ACLY), ACLY (gene 47); experiment: LTEA_HepaRG_ACLY: Life Technologies and Expression Analysis (LTEA) Assay for ATP-citrate lyase (ACLY) using HepaRG (AID 2283466)
Summary of the method: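 HepaRG, 48 h exposure, 8-pt half-log dilutions (top 100 uM), 0.5% DMSO. Readout: ACLY mRNA, TaqMan qRT-PCR, housekeeping-normalized (ACTB/GAPDH/POLR2A). Bidirectional curve fit vs DMSO.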

[11] = read-out: Alkaline Phosphatase, Placental (ALPP) gene, ALPP (gene 250); experiment: LTEA_HepaRG_ALPP: Life Technologies and Expression Analysis (LTEA) Assay for Alkaline Phosphatase, Placental (ALPP) gene using HepaRG (AID 2283468)
Summary of the method: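 Differentiated human HepaRG cells were plated and cultured 48 h, then exposed in duplicate for 48 h in serum-free induction medium to eight half-log concentrations from 100 uM in 0.5% DMSO. ALPP mRNA was measured by TaqMan qRT-PCR, normalized to ACTB, GAPDH, POLR2A.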

[12] = read-out: Bcl-2 (BAD) gene, BAD (gene 572); experiment: LTEA_HepaRG_BAD: Life Technologies and Expression Analysis (LTEA) Assay for Bcl-2 (BAD) gene using HepaRG (AID 2283469)
Summary of the method: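 BAD transcript change, measured by qRT-PCR against three housekeeping genes and fitted in both directions relative to 0.5% DMSO, after 48 h chemical treatment of human HepaRG liver cells at concentrations up to 100 uM.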

[13] = read-out: Bcl-2 (BAX) gene, BAX (gene 581); experiment: LTEA_HepaRG_BAX: Life Technologies and Expression Analysis (LTEA) Assay for Bcl-2 (BAX) gene using HepaRG (AID 2283470)
Summary of the method: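 Differentiated human HepaRG cells, plated 48 h then switched to serum-free induction medium, were exposed 48 h to 8 half-log concentrations up to 100 uM in 0.5% DMSO; BAX mRNA measured by qRT-PCR, normalized to ACTB, GAPDH, POLR2A.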

[14] = read-out: adenosine kinase (ADK) gene, ADK (gene 132); experiment: LTEA_HepaRG_ADK: Life Technologies and Expression Analysis (LTEA) Assay for adenosine kinase (ADK) gene using HepaRG (AID 2283471)
Summary of the method: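 Following 48 h exposure of HepaRG cells in 0.5% DMSO (top concentration 100 uM, duplicate wells), ADK mRNA induction or suppression was measured by qRT-PCR, normalised to ACTB/GAPDH/POLR2A, and fitted bidirectionally relative to vehicle.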

[15] = read-out: Alpha-fetoprotein (AFP) gene, AFP (gene 174); experiment: LTEA_HepaRG_AFP: Life Technologies and Expression Analysis (LTEA) Assay for Alpha-fetoprotein (AFP) gene using HepaRG (AID 2283472)
Summary of the method: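 Human HepaRG cells plated 48 h, then switched to serum-free induction medium and exposed in duplicate for 48 h to 8-point half-log series from 100 uM in 0.5% DMSO. AFP mRNA by qRT-PCR, normalized to ACTB, GAPDH, POLR2A; bidirectional fit versus DMSO.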

[16] = read-out: Apolipoprotein A-V (APOA5) gene, APOA5 (gene 116519); experiment: LTEA_HepaRG_APOA5: Life Technologies and Expression Analysis (LTEA) Assay for Apolipoprotein A-V (APOA5) gene using HepaRG (AID 2283474)
Summary of the method: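 Differentiated human HepaRG cells were exposed in duplicate for 48 h to eight half-log concentrations from 100 uM in 0.5% DMSO. APOA5 mRNA was quantified by TaqMan qRT-PCR, normalized to ACTB, GAPDH and POLR2A, and fitted bidirectionally against DMSO.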

[17] = read-out: BCL2L11 (gene 10018); experiment: LTEA_HepaRG_BCL2L11: Life Technologies and Expression Analysis (LTEA) Assay for Bcl-2 (BCL2L11) gene using HepaRG (AID 2283473)
Summary of the method: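 Differentiated human HepaRG cells in serum-free induction medium were exposed in duplicate for 48 h to eight concentrations (top 100 uM, half-log steps, 0.5% DMSO). BCL2L11 mRNA was quantified by TaqMan qRT-PCR, normalized to ACTB/GAPDH/POLR2A, bidirectional fit versus DMSO.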

Measured: AC50

Broad substrate specificity ATP-binding cassette transporter ABCG2 (Homo sapiens), sequence (Q9UNQ0 whole entry, looked up): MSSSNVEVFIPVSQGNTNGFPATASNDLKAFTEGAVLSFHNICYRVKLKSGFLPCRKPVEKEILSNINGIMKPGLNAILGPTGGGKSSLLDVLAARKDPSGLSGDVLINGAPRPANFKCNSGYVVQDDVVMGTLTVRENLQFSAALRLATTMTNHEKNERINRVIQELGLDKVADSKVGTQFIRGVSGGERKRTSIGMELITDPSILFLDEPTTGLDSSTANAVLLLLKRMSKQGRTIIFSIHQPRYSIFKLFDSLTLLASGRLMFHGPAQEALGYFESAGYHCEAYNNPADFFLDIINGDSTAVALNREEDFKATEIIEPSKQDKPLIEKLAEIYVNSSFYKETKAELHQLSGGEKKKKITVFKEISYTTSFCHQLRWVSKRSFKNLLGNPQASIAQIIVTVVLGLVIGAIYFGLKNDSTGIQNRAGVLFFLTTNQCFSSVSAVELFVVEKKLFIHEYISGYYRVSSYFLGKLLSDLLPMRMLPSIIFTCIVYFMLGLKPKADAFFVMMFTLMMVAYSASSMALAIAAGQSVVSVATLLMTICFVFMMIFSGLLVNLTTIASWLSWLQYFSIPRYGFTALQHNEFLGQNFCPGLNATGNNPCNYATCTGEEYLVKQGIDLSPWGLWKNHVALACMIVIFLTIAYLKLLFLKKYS

COC(=O)c1ccccc1O
inactive: [1] | [2] | [3] | [4] | [5] | [6] | [7] | [8] | [9] | [10] | [11] | [12] | [13] | [14] | [15] | [16]

O=C(OC[C@H]1O[C@@H](OC(=O)c2cc(O)c(O)c(OC(=O)c3cc(O)c(O)c(O)c3)c2)[C@H](OC(=O)c2cc(O)c(O)c(OC(=O)c3cc(O)c(O)c(O)c3)c2)[C@@H](OC(=O)c2cc(O)c(O)c(OC(=O)c3cc(O)c(O)c(O)c3)c2)[C@@H]1OC(=O)c1cc(O)c(O)c(OC(=O)c2cc(O)c(O)c(O)c2)c1)c1cc(O)c(O)c(OC(=O)c2cc(O)c(O)c(O)c2)c1
inactive: [1] | [2] | [4] | [5] | [10] | [12] | [13] | [14]
active: [3] 3.26 µM | [6] 9.66 µM | [7] 7.96 µM | [8] 15.2 µM | [9] 8.88 µM | [11] 3.31 µM | [15] 8.86 µM | [17] 15.2 µM | [16] 6.96 µM

CN(C)c1ccc(Cc2ccc(N(C)C)cc2)cc1
active: [11] 61.6 µM | [15] 50 µM | [16] 76.1 µM
inactive: [1] | [2] | [3] | [4] | [5] | [6] | [7] | [8] | [9] | [10] | [12] | [13] | [14]
